Assay results from PubChem BioAssay AID504332 (National Center for Advancing Translational Sciences (NCATS), 2011).
“And” between values parts separate entries of the source, which are not always exact repeats. Equal values may be shown once. The whole screen tested about 350,000 compounds, of which about 31,000 (8.9%) were called active. Another 15% or so got no clear call; they are omitted. The call rests on the fitted dose curve; in most records, active means well fitted inhibition curve with a large enough effect; inconclusive means small, poorly fitted or top-dose-only effect; inactive means no such curve, though single readings can be large or run the other way. The list comes from a sample in which actives are over-represented; it also holds similar structures and randomly drawn compounds. The source holds several records for some structures; these can differ, active in one and inactive in another.

Target: Histone-lysine N-methyltransferase EHMT2 (Homo sapiens) (UniProt Q96KQ7)
Test: qHTS Assay for Inhibitors of Histone Lysine Methyltransferase G9a; further: nearly all actives have a fitted effect of over 75% in size
Conditions: G9a H3K9 monomethylation, AlphaScreen, 2 h; series mostly up to 102 µM; activity, negative = inhibition: at the top concentration
Procedure, shortened: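 Quantitative HTS format: methyltransferase activity on a biotin-tagged H3K9 peptide is measured by AlphaScreen, using a rabbit anti-monomethyl-H3K9 antibody with streptavidin donor and anti-IgG acceptor beads. Final levels are 20 nM enzyme, 500 nM peptide, 20 uM SAM; 2 h RT.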
On the % scale 0 is the no-effect control and ±100 the full control effect; potency means the concentration at half of the fitted maximal effect.

Sequence of Histone-lysine N-methyltransferase EHMT2 (Homo sapiens) (Q96KQ7 913-1193 limits assumed): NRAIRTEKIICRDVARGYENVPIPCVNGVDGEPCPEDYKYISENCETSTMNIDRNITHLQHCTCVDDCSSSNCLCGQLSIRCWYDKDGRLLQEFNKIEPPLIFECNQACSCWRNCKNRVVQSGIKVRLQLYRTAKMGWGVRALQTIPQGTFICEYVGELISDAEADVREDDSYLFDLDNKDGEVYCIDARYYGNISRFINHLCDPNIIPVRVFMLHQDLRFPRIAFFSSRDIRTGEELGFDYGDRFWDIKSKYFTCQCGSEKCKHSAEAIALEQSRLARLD

Row | SMILES | activity, negative = inhibition | Potency
1 | Cc1ccc(-c2nn(CCC#N)cc2C(=O)O)cc1C | 4.34% (inactive) | 
2 | CCOc1cccc(=NC2CCCCC2)c2c(C)[nH]c(C)c12 | 40.3% [at 12.7 µM] (inactive) | 
3 | O=C(c1ccccc1[N+](=O)[O-])N1CCC2(CC1)OCCO2 | -1.06% (inactive) | 
4 | CC(=O)c1ccc(OC(NC(=O)Cc2ccccc2)C(Cl)(Cl)Cl)cc1 (configuration not stated) | -9.58% (inactive) | 
5 | O=C1N=c2ccccc2=C/C1=C\c1c(O)[nH]c(=S)[nH]c1=O |  | 25.1 µM (active)
6 | N#CC1=C(N)Oc2c(c(=O)oc3ccccc23)C1c1ccccc1OC(=O)c1cccs1 (configuration not stated) | -9.96% (inactive) | 
7 | CN(C)C(=O)NC(O)C(Cl)(Cl)Cl (configuration not stated) | -0.62% (inactive) | 
8 | CC(=O)Cc1ccc(OC(C)C)cc1 | -0.528% (inactive) | 
9 | c1ccc(CCCCN2CCC(c3ccccc3)CC2)cc1 | 9.12% [at 59 µM] (inactive) | 
10 | C=CCN1CCC23c4c5ccc(O)c4O[C@H]2C(=O)CC[C@@]3(O)C1C5 (some centres not stated) |  | inactive and 31.6 µM (active)
11 | Cc1cc(/C=C2/C(=O)NC(=O)N(Cc3ccco3)C2=O)c(C)n1-c1ccc(C(=O)O)cc1 |  | 35.5 µM (active)
12 | Cn1cc(/C=C/c2nc3ccccc3c(=O)n2-c2ccccc2)c2ccccc21 | -33.2% [at 59 µM] (inactive) | 
13 | CCN1CCN(c2ccc([N+](=O)[O-])cc2C#N)CC1 | -50% (inactive) | 
14 | CCCCCn1c(=O)c(C(=O)Nc2c(C)n(C)n(-c3ccccc3)c2=O)c(O)c2ccccc21 | 14% [at 59 µM] (inactive) | 
15 | CC1CCCCN1Cc1cccnc1 (configuration not stated) |  | 6.31 µM (active)
16 | CC[N+]1(CCOC(=O)C(O)(c2ccccc2)c2ccccc2)CCCCC1 | -33.9% [at 12.7 µM] (inactive) | 
17 | COc1cc(C(=S)N2CCOCC2)ccc1O | -4.38% [at 12.7 µM] (inactive) | 20 µM (active)
18 | CCOC(=O)CC1=C(C(=O)OCC)C2(C(=O)N1)C(C(=O)OC)=C(N)Oc1ccccc12 (configuration not stated) | 0.286% [at 59 µM] (inactive) | 

Row | SMILES | activity, negative = inhibition | Potency
19 | Cc1nn(-c2ccccc2)c(C)c1NC(=O)COC(=O)Cc1ccccc1 | -0.2% (inactive) | 
20 | CSc1ccc(C(=O)C2CCCN(Cc3ccn[nH]3)C2)cc1 (configuration not stated) | -40.8% (inactive) | 
21 | O=C(COC(=O)Cc1ccccc1)Nc1ccc(F)cc1 | 7.02% (inactive) | 
22 | O=C(c1cc(-c2ccncc2)nc2ccccc12)N1CCC2(CC1)OCCO2 | -0.255% [at 59 µM] (inactive) | 
23 | Cc1nc2ccc(N3CCN(C)CC3)cc2nc1C | 14.8% (inactive) | 
24 | O=C(Nc1cccc2ccccc12)N1CCC2(CC1)OCCO2 |  | 50.1 µM (active)
25 | O=C(CCC(=O)N1C[C@H]2C[C@@H](C1)c1cccc(=O)n1C2)NCc1ccccc1C(F)(F)F | 12.2% [at 0.501 µM] (inactive) | 
26 | O=C(NC(c1ccc(Cl)cc1)P(=O)(Oc1ccccc1)Oc1ccccc1)OCc1ccccc1 (configuration not stated) | inactive | 
27 | CCNC[C@H](O)c1cccc(O)c1 | 5.63% [at 21.5 µM] (inactive) | 
28 | CCN1CC2C3CCC(C)(O3)C2C1 (configuration not stated) | -1.34% (inactive) | 
29 | COc1ccc(NC(=O)N2CCC3(CC2)OCCO3)c(OC)c1 | 18.8% (inactive) | 
30 | COc1cccc(N2C(=O)NC(=O)/C(=C\c3cn(C)c4ccccc34)C2=O)c1 | -16.1% (inactive) | 
31 | COC(=O)C1=C(c2ccc(F)cc2F)C[C@@H]2CC[C@H]1N2C(=O)NC1CC1 | 2.71% [at 0.501 µM] (inactive) | 
32 | CCOP(=S)(OCC)C(O)CCCCCn1c(=O)c(F)cn(C2CCCO2)c1=O (configuration not stated) | 6.51% [at 0.501 µM] (inactive) | 
33 | COc1cc2c(cc1OC)[C@@H]1C(=O)c3ccc(O)c(CC=C(C)C)c3OC1CO2 (some centres not stated) | -32.8% [at 2.33 µM] (inactive) | 
34 | COC(=O)C1=C(c2ccc(F)cc2OCc2ccccc2)C[C@@H]2CC[C@H]1N2C(=O)NCc1ccc(C(C)(C)C)cc1 | 21.1% [at 2.33 µM] (inactive) | 
35 | C=Cn1ccnc1P(=S)(c1cc(N(CC)CC)ns1)c1nccn1C=C | -9.17% [at 59 µM] (inactive) | 
36 | CN(C)P(=S)(Nc1ccccc1)C(Cl)(Cl)Cl (configuration not stated) | inactive | 
